According to ChEMBL document CHEMBL3988442, “University of Dundee, Small-Polar-MMV Screening Library” (2021):
Out of some 69,000 compounds screened, about 1,000 (1.4%) showed an effect of 50% or more. Shown is part of a subset that was picked to be rich in strong results.

Tested on: Leishmania donovani
Test: Leishmania intramacrophage assay
Type: functional, organism-based
Set-up: scale not given: in the data most compounds retested in dose-response had high values

Row | SMILES | Percent Effect (30.3 µM, […]) [%] | Percent Effect (30 µM, 30.03 µM) [%]
1 | Cc1ncoc1C(=O)N1CCOC(CCCC(C)C)C1 (configuration not stated) | -28.53 | 
2 | Cc1oncc1C(=O)N1CCC2(CCN(Cc3ccccn3)C2=O)C1 (configuration not stated) |  | -19.39
3 | Cc1ccccc1-n1cc(CNc2ncnc3c2CCNCC3)cn1 | 29.71 | 
4 | Cc1cnn(-c2ccc(S(=O)(=O)N(C)CC(C)(CO)CO)cc2F)c1 | -120.1 | 
5 | CS(=O)(=O)N1CCO[C@@H]2CN(C(=O)C3CCOC3)CC[C@@H]2C1 (some centres not stated) | 29.21 | 
6 | CS(=O)(=O)NCc1cn2c(n1)CN(Cc1cccnc1)CC2.O=C(O)C(F)(F)F.O=C(O)C(F)(F)F | 33.92 | 
7 | CSCCC1c2nc[nH]c2CCN1Cc1cc(Cl)ccc1O (configuration not stated) |  | 8.861
8 | Cc1ccccc1CC1(CO)CCCN(c2ncncc2C(C)C)C1 (configuration not stated) | 60.98 | 
9 | Cc1ccc(S(=O)(=O)N2CCN(CCC#N)CC2)s1 | 34.19 | 
10 | Cc1nn(-c2ccccn2)c(C)c1[C@@H]1C=C[C@@H](NC(=O)NC(C)C)C1 | 10.96 | 
11 | CCSCC(C)NCc1ccccc1-n1ccnc1 (configuration not stated) | -5.681 | 
12 | NCC(CO)Cc1ccc(C(F)(F)F)cc1 (configuration not stated) | 17.17 | 
13 | CN(C)CCOCC1CN(Cc2ccsc2)Cc2ccnn2C1.O=C(O)C(F)(F)F.O=C(O)C(F)(F)F.O=C(O)C(F)(F)F (configuration not stated) |  | 9.716
14 | CS(=O)(=O)N1CCC[C@]2(C[C@@H](Oc3ncccc3F)CO2)C1.O=C(O)C(F)(F)F |  | 22.25
15 | Cc1ccc2c(n1)N(CCN(C)C)CCN(C(=O)c1cccs1)C2.O=C(O)C(F)(F)F.O=C(O)C(F)(F)F | 50.31 | 
16 | CCOc1ccc(CN(C)C(=O)c2nc(N3CCCC3)ncc2Cl)cc1 | 58.99 | 
17 | CN(C)CCn1cc(NC(=O)NC(C)(C)c2nccs2)cn1 | 7.741 | 
18 | CC(NC(=O)c1ccnn1C)c1ccc(OCC2CC2)c(F)c1 (configuration not stated) | 27.82 | 
19 | CC(NCc1ccc(OCC(N)=O)cc1)c1ccc(Cl)cc1.Cl (configuration not stated) | 32.34 | 

Row | SMILES | Percent Effect (30.3 µM, […]) [%] | Percent Effect (30 µM, 30.03 µM) [%]
20 | c1ccc(OCCNC2CCN(c3ncccn3)CC2)cc1 | 4.504 | 
21 | O=C(CCN1CCCC(CO)(CC2CC2)C1)NCc1cccc(Cl)c1 (configuration not stated) | 10.86 | 
22 | CNC(=O)c1nc(CC(=O)Nc2cccc(C(F)(F)F)c2)no1 | -13.79 | 
23 | COC(=O)C(C)N1CCCc2cc(OC)ccc2C1 (configuration not stated) | 8.236 | 
24 | O=C(Nc1cccc(OCC(F)F)n1)c1ccncc1F | 29.54 | 
25 | CCOc1ccccc1NC(=O)CN(C)Cc1ccccc1Cl | 52.93 | 
26 | O=C(O)C(F)(F)F.O=C(c1ccccc1)N1CCC[C@]2(C[C@@H](Oc3ncccc3F)CO2)C1 | -17.71 | 
27 | CCCC(C#N)NC(=O)Cc1csc(CC)n1 (configuration not stated) | 15.43 | 
28 | CN(C)CCn1ccnc1C1CCCN(c2ncc(Cl)cc2F)C1 (configuration not stated) | 16 | 
29 | Nc1nnc(CCNC(=O)c2cccc(C3CCCNC3)c2)s1 (configuration not stated) | 5.236 | 
30 | O=C(C1CCCO1)N1CCC2(CC1)COCCN(Cc1cccnc1)C2.O=C(O)C(F)(F)F.O=C(O)C(F)(F)F (configuration not stated) | 54.72 | 
31 | CCOc1cc(C(=O)N2CCN(CC)CC2)cc2occc12 | -20.1 | 
32 | Nc1nccnc1C(=O)N(Cc1ccccc1O)CC1CCCO1 (configuration not stated) | -0.1848 | 
33 | Cc1ccc(O)c(CNC2CCc3nc(C(C)C)nn3C2)n1 (configuration not stated) |  | 0.7212
34 | O=C(Nc1cc(C(F)(F)F)c[nH]c1=O)C1CCCO1 (configuration not stated) | 65.61 | 
35 | CC(C)N1CCC(NC(=O)c2cn(-c3ccc(F)cc3)nn2)C1 (configuration not stated) | -11.91 | 
36 | CC(=O)N1C[C@H]2C3(CCN(S(C)(=O)=O)CC3)CC[C@@]2(C(=O)N(C)C)C1 | -12.02 | 
37 | Cc1ccc(CNC2(Cc3cc(CC(C)C)on3)COC2)o1 | -12.32 | 
38 | CC(C)NC(=O)N1CCC(c2nnc3n2CCNC3)CC1 | -10 | 

Row | SMILES | Percent Effect (30.3 µM, […]) [%] | Percent Effect (30 µM, 30.03 µM) [%]
39 | Cc1ccc(CC(=O)NCC(O)c2ccc(Cl)cc2Cl)cn1 (configuration not stated) | -16.89 | 
40 | CC(=O)N1CCC(c2ccnc(Nc3cc(C(F)(F)F)ccn3)n2)C1 (configuration not stated) | 43.14 | 
41 | O=c1[nH]ncc(NCCOc2ccc3c(c2)CCC3)c1Cl | 53.95 | 
42 | O=C(c1csc(-c2ccc(C(F)(F)F)cc2)n1)N1CCCNCC1 | 53.12 | 
43 | O=C(Cn1ccc2cc(Br)ccc21)NC[C@@H]1CCCN2CCCC[C@H]12 | 50.79 | 
44 | Cc1noc(C)c1CN1C(=O)[C@H]2CC[C@@H]1CN(Cc1ccc(Cl)cc1)C2 | 25.74 | 
45 | CC(Nc1ncnc2c1CCNC2)c1ccc2c(c1)CCCC2 (configuration not stated) | 82.26 | 
46 | Cc1cc(=O)[nH]c(-n2nc(C)c(CCC(=O)NCC(C)C)c2C)n1 | 15.57 | 
47 | COc1ccc(C)cc1Nc1nc2c(C)nn(C)c2c(=O)n1C | 54.75 | 
48 | O=C(c1cccnc1)N1CCC2(CNS(=O)(=O)c3cnccc3O2)C1 (configuration not stated) | 9.418 | 
49 | COCC(=O)N1CC(c2ccnc(Nc3cc(C(F)(F)F)ccn3)n2)C1 | 23.24 | 
50 | O=C1CO[C@H]2CN(Cc3cccc4[nH]ccc34)C[C@@H]2N1C1CCOCC1 | 12.12 | 
51 | COc1ccc([C@@H]2C[C@H](NC(C)=O)C[C@H](CCc3ccccc3)O2)cn1 | 22.12 | 
52 | COc1cccc(CN2CCCC3(CCN(C(=O)c4ccco4)C3)C2)c1 (configuration not stated) |  | 53.43
53 | O=C(CNC(=O)C1CCCC1)NCc1cnn(-c2ccc(F)cc2F)c1 | -11 | 
54 | CC(C)SCC(=O)NCc1cc2n(n1)CCCN(C1CCCCC1)C2 | 64.6 | 
55 | O=C(NCCc1ccc(F)cc1)C1CN(C(=O)Cn2cncn2)C1 | 19.84 | 
56 | Cc1nn(CCC#N)c(C)c1[C@@H]1C=C[C@@H](NCc2ccc(F)cc2)C1 | 101.5 | 
57 | CSCCC(=O)NCc1cc2n(n1)CCCN(C1CCCCC1)C2 | -17.68 | 
